RORgamma inh – inhibitors of mouse ROR gamma transcriptional activity. P51450. Drosophila S2 Gal4-RORgamma UAS-luciferase reporter, 20 h. Potency, µM (doses to about 53.6 µM), actives largely listed as inhibitors. actives 5.4% (n = 310,000). AID 2551; further: nearly all actives have a fitted effect of over 60% in size
Target sequence (P51450 whole entry, looked up, the tested form may be a part): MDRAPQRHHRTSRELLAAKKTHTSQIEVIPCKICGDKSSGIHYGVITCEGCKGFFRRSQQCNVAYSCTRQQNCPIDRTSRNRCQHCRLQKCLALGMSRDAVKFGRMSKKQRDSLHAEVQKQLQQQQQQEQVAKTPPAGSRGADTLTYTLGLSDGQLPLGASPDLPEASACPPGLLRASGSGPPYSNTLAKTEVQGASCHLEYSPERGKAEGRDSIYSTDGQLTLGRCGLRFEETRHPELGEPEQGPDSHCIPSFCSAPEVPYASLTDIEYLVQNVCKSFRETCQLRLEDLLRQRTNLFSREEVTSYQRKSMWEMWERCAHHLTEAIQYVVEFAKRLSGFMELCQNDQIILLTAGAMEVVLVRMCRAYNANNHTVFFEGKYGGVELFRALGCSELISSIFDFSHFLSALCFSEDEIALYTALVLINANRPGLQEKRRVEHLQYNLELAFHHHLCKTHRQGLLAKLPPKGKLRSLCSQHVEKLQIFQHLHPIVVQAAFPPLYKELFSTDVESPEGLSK
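Using a luciferase readout, inhibitors were identified by reduced reporter activity in Drosophila cells coexpressing a copper-inducible Gal4–ROR gamma fusion and UAS-driven Photinus luciferase, incubated 20 hr after 700 uM copper sulfate.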
VP16 counter – Gal4-VP16 reporter inhibition counter-screen; Drosophila S2 Gal4-VP16 UAS-luciferase, luminescence, 20 h; Potency, µM (top dose mostly 53.6 µM), actives largely listed as inhibitors; actives 3.5% (n = 310,000); AID 2546;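 further: Gal4-VP16 expression switched on by copper sulfate through the metallothionein promoter; nearly all actives have a fitted effect of over 50% in size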
SW480 rerep – DNA re-replication induction in SW480 cells; SW480 DNA re-replication, Hoechst DNA content imaging, 48 h; Potency, µM (titrated, usually from 46.1 µM), actives largely listed as activators; AID 624297; actives 1.8% (n = 340,000); further: nearly all actives have a fitted effect of over 55% in size
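Readout is total intensity of Hoechst-stained nuclei, excited at 405 nm and collected at 500-530 nm. Compound treatment lasted 48 hr at 37 C in 5% CO2 before staining.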
MCF10A rerep – inducers of DNA re-replication in MCF 10A breast cells; actives 2.9% (n = 350,000); MCF 10A DNA re-replication, Hoechst nuclear intensity, 48 h; AID 624296; Potency, µM (highest dose often 46.1 µM), most hits filed as activators; further: nearly all actives have a fitted effect of over 50% in size
ELG1 DNA repair – inhibitors of ELG1-dependent DNA repair in HEK293T cells | HEK293T ELG1-luciferase reporter, luminescence, 16 h; DNA damage induced by 5-fluorouridine | Potency, µM (series often up to 46.1 µM), most hits filed as inhibitors | actives 2.3% (n = 330,000); further: nearly all actives have a fitted effect of over 55% in size
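Cells (2,000 per well) received 5-fluorouridine plus test compound or DMSO and were incubated 16 hr at 37 °C, 5% CO2. Luciferase activity was read by luminescence 30 min after ONE-Glo addition; signal suppression marked inhibition of damage-induced ELG1 function.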
Large screens that a line does not name were inactive. An excerpt weighted towards active compounds, which were near 10% of everything screened. The call rests on the fitted dose curve; in most records, active means well fitted curve in the direction sought with a large enough effect; inconclusive means small, poorly fitted or top-dose-only effect, or another doubt; inactive means no such curve, though single readings can be large; an effect the other way counts as inactive or inconclusive.

Cc1cccnc1NC(=O)CCCNC(=O)c1ccc(Cl)cc1	MCF10A rerep inconclusive, ELG1 DNA repair inconclusive (no result: RORgamma inh, VP16 counter)
COc1ccc(C(=O)c2sc3nc(C)cc(-c4cccs4)c3c2N)cc1OC	RORgamma inh inconclusive, VP16 counter inconclusive, SW480 rerep inconclusive, MCF10A rerep 5.17µM, ELG1 DNA repair inconclusive
COc1ccc(C2Nc3ccccc3C(=O)N2NS(=O)(=O)c2ccccc2)cc1OC (stereo not given)	SW480 rerep inconclusive
CCN(c1ccccc1)S(=O)(=O)c1ccc(OC)c(NC(=O)Cc2ccccc2OC)c1	none (no result: RORgamma inh, VP16 counter)
O=C1c2ccccc2C(=O)c2c(O)ccc(O)c21	none (no result: SW480 rerep, MCF10A rerep, ELG1 DNA repair)
O=C(NC(=S)Nc1ccccc1O)c1cncc(Br)c1	SW480 rerep inconclusive (no result: RORgamma inh, VP16 counter, ELG1 DNA repair)
O=C(Nc1nc2ccccc2c(=O)s1)c1ccco1	none
O=C(N/N=C(\c1ccccc1)c1ccccn1)c1ccccc1Cl	RORgamma inh 0.71µM, VP16 counter 1.1µM, SW480 rerep inconclusive, MCF10A rerep inconclusive, ELG1 DNA repair inconclusive
Cc1nc2nc(SCC(=O)c3ccc([N+](=O)[O-])cc3)[nH]c2cc1Br	RORgamma inh 2.51µM, VP16 counter inconclusive, SW480 rerep inconclusive, MCF10A rerep inconclusive
COc1cccc(C(=O)C2CCCN(C(=O)CCc3scnc3C)C2)c1 (stereo not given)	RORgamma inh inconclusive
CC(=O)Nc1ccc(-c2cc(C(=O)O)c3ccccc3n2)cc1	RORgamma inh 10µM, VP16 counter inconclusive
C[C@@H]1C(SC2Cn3cnc[n+]3C2)=C(C(=O)[O-])N2C(=O)[C@H]([C@@H](C)O)[C@@H]12 (stereo not given in full)	none (no result: ELG1 DNA repair)
CCc1cc(-c2n[nH]c(C)c2Oc2ccc(C(C)C)cc2)c(O)cc1O	RORgamma inh 7.08µM, VP16 counter inconclusive, SW480 rerep inconclusive, MCF10A rerep inconclusive
COc1ccccc1-c1cc2nc(C)c(CCC(=O)NC(C)CCc3ccco3)c(C)n2n1 (stereo not given)	ELG1 DNA repair inconclusive
Cc1ccc(S(=O)(=O)N(C)C)cc1NC(=O)c1cc(S(=O)(=O)N2CCCCC2)ccc1N1CCOCC1	ELG1 DNA repair 10µM (no result: RORgamma inh, VP16 counter)
C=C1CC(COc2ccc3c(C)c(Cl)c(=O)oc3c2)(c2ccccc2)OC1=O (stereo not given)	SW480 rerep inconclusive, MCF10A rerep 4.6µM (no result: RORgamma inh, VP16 counter, ELG1 DNA repair)
COc1cc2cc(CN(CCc3cccc(C)c3)C(=S)NCCCN3CCOCC3)c(=O)[nH]c2cc1OC	RORgamma inh 7.1µM, VP16 counter inconclusive, ELG1 DNA repair inconclusive
CCC(C)N(C(=O)COC(=O)c1ccc(=O)n(Cc2ccccc2)n1)C1CCS(=O)(=O)C1 (stereo not given)	none (no result: RORgamma inh, VP16 counter)
Cc1ccc(C(=O)C[n+]2cc(-c3ccc(C)cc3)n3c2CCCCC3)cc1	RORgamma inh inconclusive, VP16 counter 5µM, MCF10A rerep inconclusive, ELG1 DNA repair 16µM
CC1(C)c2ccccc2-n2c1cc1oc(=O)cc(O)c1c2=O	none
Cn1c(SCc2ccc(C(C)(C)C)cc2)nnc1C1COc2ccccc2O1 (stereo not given)	RORgamma inh inconclusive, SW480 rerep inconclusive, MCF10A rerep 21µM
COc1ccc(C(=O)C2CCCN(C(=O)c3cccnc3SC)C2)c(C)c1 (stereo not given)	ELG1 DNA repair inconclusive
CCOc1ccc(-c2nc3ccccc3c(=O)o2)cc1	VP16 counter inconclusive, ELG1 DNA repair inconclusive
CC1=CN2C(=N)/C(=C/c3ccc(Sc4ccc(Cl)cc4)o3)C(=O)N=C2S1	RORgamma inh inconclusive, VP16 counter 4.5µM, MCF10A rerep inconclusive
Cc1cc(NC(=O)c2c(Cl)c(C)nn2C)no1	none (no result: ELG1 DNA repair)
Cc1onc(-c2c(F)cccc2Cl)c1C(=O)Nc1nc2ccccc2[nH]1	RORgamma inh 2.82µM, VP16 counter inconclusive, SW480 rerep inconclusive, ELG1 DNA repair inconclusive
Cc1sc2nc(CN(Cc3cccs3)C(=O)C3CC3)[nH]c(=O)c2c1C	RORgamma inh 11µM, ELG1 DNA repair inconclusive
NN1C(=O)NC(c2ccccc2)(c2ccccc2)C1=O	MCF10A rerep 0.73µM
COCCn1c(SCC(=O)Nc2ncc(C)s2)nc2sc3c(c2c1=O)CCC3	VP16 counter 10µM, ELG1 DNA repair inconclusive (no result: SW480 rerep, MCF10A rerep)
O=C(CCCOc1ccccc1)Nc1nc2ccccc2[nH]1	RORgamma inh 7.08µM, ELG1 DNA repair inconclusive
CS(=O)(=O)c1ccc(C(=O)Nc2ccc(N3CCOCC3)cc2)c(Cl)c1	SW480 rerep inconclusive
